PubChem BioAssay (NCATS)
Results filed as inconclusive are left out. Where a call stands in place of a potency, no number is given. Calls of active or inactive are those of the source. The call rests on the fitted dose curve; in most records, active means well fitted inhibition curve with a large enough effect; inconclusive means small, poorly fitted or top-dose-only effect; inactive means flat fitted curve, though single readings scatter.

How the values were obtained:
Assay in all cases: qHTS profiling for inhibitors of Plasmodium falciparum proliferation (AID 504749); further: nearly all actives have a fitted effect of over 60% in size
Conditions in all cases: P. falciparum in erythrocytes, SYBR Green DNA, 72 h; series mostly up to 28.7 µM
CP203 = test system: CP203
Outline: (§1)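 P. falciparum-infected erythrocytes (0.3% parasitemia, 2.5% hematocrit final) were exposed to compounds for 72 h at 37 C in 5% CO2, then lysed with SYBR Green buffer overnight at room temperature; parasite DNA fluorescence was normalized to artemisinin and DMSO controls.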

CP211 = test system: CP211
Outline: as §1

CP215 = test system: CP215
Outline: as §1

CP217 = test system: CP217
Outline: as §1

CP237 = test system: CP237
Outline: as §1

CP238 = test system: CP238
Outline: as §1

CP247 = test system: CP247
Outline: as §1

CP250 = test system: CP250
Outline: as §1

CP252 = test system: CP252
Outline: as §1

CP256 = test system: CP256
Outline: as §1

CP260 = test system: CP260
Outline: as §1

CP262 = test system: CP262
Outline: as §1

CP265 = test system: CP265
Outline: as §1

CP266 = test system: CP266
Outline: as §1

CP268 = test system: CP268
Outline: as §1

CP269 = test system: CP269
Outline: as §1

CP286 = test system: CP286
Outline: as §1

CP291 = test system: CP291
Outline: as §1

CP297 = test system: CP297
Outline: as §1

CP305 = test system: CP305
Outline: as §1
Potency means the concentration at half of the fitted maximal effect.

Row | Compound | Potency (CP203) | Potency (CP211) | Potency (CP215) | Potency (CP217) | Potency (CP237) | Potency (CP238) | Potency (CP247) | Potency (CP250) | Potency (CP252) | Potency (CP256) | Potency (CP260) | Potency (CP262) | Potency (CP265) | Potency (CP266) | Potency (CP268) | Potency (CP269) | Potency (CP286) | Potency (CP291) | Potency (CP297) | Potency (CP305)
1 | FC(F)OC(F)(F)C(F)Cl (stereo not drawn) | inactive | inactive | inactive | inactive | inactive | inactive | inactive | inactive | inactive | inactive | inactive | inactive | inactive | inactive | inactive | inactive | inactive | inactive | inactive | inactive
2 | O=[N+]([O-])c1cc(I)c(O)c(I)c1 | inactive | inactive | inactive | inactive | inactive | inactive | inactive | inactive | inactive | inactive | inactive | inactive | inactive | – | inactive | inactive | inactive | inactive | inactive | inactive
3 | CCC(C)(S(=O)(=O)CC)S(=O)(=O)CC | inactive | inactive | inactive | inactive | inactive | inactive | inactive | – | inactive | inactive | – | inactive | inactive | inactive | inactive | inactive | inactive | inactive | inactive | inactive
4 | O=C(NCNC(=O)NC1C(=O)NC(=O)N1CO)NC1C(=O)NC(=O)N1CO (stereo not drawn) | inactive | inactive | inactive | inactive | inactive | inactive | inactive | inactive | inactive | inactive | inactive | inactive | inactive | inactive | – | inactive | inactive | inactive | inactive | inactive
5 | c1ccc2cc(CC3=NCCN3)ccc2c1 | inactive | inactive | inactive | inactive | inactive | inactive | inactive | inactive | inactive | inactive | inactive | inactive | inactive | – | inactive | inactive | inactive | inactive | inactive | inactive
6 | O=C1C2CC=CCC2C(=O)N1SC(Cl)(Cl)Cl (stereo not drawn) | inactive | inactive | inactive | inactive | inactive | inactive | inactive | inactive | inactive | inactive | inactive | inactive | inactive | inactive | inactive | inactive | inactive | inactive | inactive | inactive
7 | CCC1(CC)C(=O)NC(=O)N(C)C1=O | inactive | inactive | inactive | inactive | inactive | inactive | inactive | inactive | inactive | inactive | inactive | inactive | inactive | – | inactive | inactive | inactive | inactive | inactive | inactive
8 | C=CCN(C1=NCCN1)c1c(Cl)cccc1Cl | inactive | inactive | inactive | inactive | inactive | inactive | inactive | inactive | inactive | inactive | inactive | inactive | inactive | inactive | inactive | inactive | inactive | – | inactive | inactive
9 | C/C(=C\c1csc(C)n1)[C@@H]1C[C@@H]2O[C@]2(C)CCC[C@H](C)[C@H](O)[C@@H](C)C(=O)C(C)(C)[C@@H](O)CC(=O)O1 | 2.4 nM (active) | 3 nM (active) | 3.8 nM (active) | 4 nM (active) | 1.6 nM (active) | 3.2 nM (active) | 2.8 nM (active) | 7.1 nM (active) | 3.5 nM (active) | 2.2 nM (active) | 2.2 nM (active) | – | 4 nM (active) | – | – | 3.8 nM (active) | 1.8 nM (active) | 2.1 nM (active) | 4.3 nM (active) | –
10 | S=C(S)N1CCNCC1 | inactive | inactive | inactive | inactive | inactive | inactive | inactive | inactive | inactive | inactive | – | inactive | inactive | inactive | inactive | inactive | inactive | inactive | inactive | inactive
11 | C[N+]1(C)C2CCC1CC(OC(=O)c1c[nH]c3ccccc13)C2 (stereo not drawn) | inactive | inactive | inactive | inactive | inactive | inactive | inactive | inactive | inactive | inactive | inactive | inactive | inactive | inactive | inactive | inactive | inactive | inactive | inactive | inactive
12 | O=C(CCl)c1ccc(Oc2ccc(C(=O)CCl)cc2)cc1 | inactive | inactive | inactive | inactive | inactive | inactive | inactive | inactive | inactive | inactive | inactive | inactive | inactive | – | inactive | inactive | inactive | inactive | inactive | inactive
13 | N#CC1(N2CCCCC2)CCCCC1 | inactive | inactive | inactive | inactive | inactive | inactive | inactive | inactive | inactive | inactive | – | inactive | inactive | inactive | inactive | inactive | inactive | inactive | inactive | inactive
14 | CCCCNCC(O)c1ccc(O)cc1 (stereo not drawn) | inactive | inactive | inactive | inactive | inactive | inactive | inactive | inactive | inactive | inactive | inactive | inactive | inactive | inactive | inactive | inactive | inactive | inactive | inactive | inactive
15 | O=CC=O | inactive | inactive | inactive | inactive | inactive | inactive | inactive | inactive | inactive | inactive | inactive | inactive | inactive | inactive | inactive | inactive | inactive | inactive | inactive | inactive
16 | CNC(C)C(O)c1ccc(O)cc1 (stereo not drawn) | inactive | inactive | inactive | inactive | inactive | inactive | inactive | inactive | inactive | inactive | – | inactive | inactive | inactive | inactive | inactive | inactive | inactive | inactive | inactive
17 | COCC(C)N(C(=O)CCl)c1c(C)csc1C (stereo not drawn) | inactive | inactive | inactive | inactive | inactive | inactive | inactive | inactive | inactive | inactive | inactive | inactive | inactive | inactive | inactive | inactive | inactive | inactive | – | inactive
18 | CCCCCCCCCC(=O)O[C@H]1CC[C@H]2[C@@H]3CCC4=CC(=O)CC[C@]4(C)[C@H]3CC[C@]12C | inactive | inactive | inactive | inactive | inactive | inactive | inactive | inactive | inactive | inactive | – | inactive | inactive | inactive | inactive | inactive | – | inactive | inactive | inactive
19 | C[C@]12CCC(=O)C[C@@H]1CC[C@@H]1[C@@H]2CC[C@]2(C)[C@@H](O)CC[C@@H]12 | inactive | inactive | inactive | inactive | inactive | inactive | inactive | – | inactive | inactive | – | inactive | inactive | inactive | inactive | inactive | inactive | inactive | inactive | inactive
20 | O=[N+]([O-])c1ccccc1 | inactive | inactive | inactive | inactive | inactive | inactive | inactive | inactive | inactive | inactive | inactive | inactive | inactive | inactive | inactive | inactive | inactive | inactive | inactive | inactive
21 | C[C@H]1CC[C@@H]2[C@@H](C)[C@H]3[C@H](C[C@H]4[C@@H]5CC=C6CC(O[C@@H]7O[C@H](CO)[C@H](O)[C@H](O[C@@H]8O[C@H](CO)[C@@H](O)[C@H](O)[C@H]8O)[C@H]7O[C@H]7O[C@@H](C)[C@H](O)[C@@H](O)[C@H]7O)CC[C@]6(C)[C@H]5CC[C@]34C)N2C1 (stereo partly drawn) | inactive | inactive | inactive | inactive | inactive | inactive | inactive | inactive | inactive | – | inactive | inactive | inactive | inactive | inactive | inactive | inactive | inactive | inactive | inactive
22 | c1ccc(C2(N3CCCC3)CCCCC2)cc1 | – | – | – | 8910 nM (active) | 11200 nM (active) | – | 7940 nM (active) | – | – | – | 8910 nM (active) | – | – | inactive | – | – | 10000 nM (active) | – | 15100 nM (active) | –
23 | Oc1cc(Cl)c(Cl)cc1Cl | – | inactive | inactive | inactive | inactive | inactive | inactive | inactive | inactive | inactive | inactive | inactive | inactive | inactive | inactive | inactive | inactive | inactive | inactive | inactive
24 | CN1[C@@H]2CC[C@H]1CC(OC1c3ccccc3CCc3ccccc31)C2 (stereo partly drawn) | – | – | inactive | 3160 nM (active) | – | – | – | – | 3160 nM (active) | inactive | – | inactive | inactive | inactive | inactive | inactive | – | inactive | – | inactive
25 | CCC1(c2ccccc2)C(=O)NC(=O)N(C(=O)c2ccccc2)C1=O (stereo not drawn) | inactive | inactive | inactive | inactive | inactive | inactive | – | inactive | inactive | inactive | inactive | inactive | inactive | inactive | inactive | inactive | inactive | inactive | inactive | inactive
26 | C[CH2][Hg][S]c1ccccc1C(=O)O | – | 4260 nM (active) | 1510 nM (active) | 3980 nM (active) | 1260 nM (active) | 3550 nM (active) | 3160 nM (active) | 3550 nM (active) | 3160 nM (active) | 3160 nM (active) | 1000 nM (active) | – | 1410 nM (active) | 4260 nM (active) | 3790 nM (active) | 1690 nM (active) | 1410 nM (active) | 3790 nM (active) | 1690 nM (active) | 3790 nM (active)
